Compounds with a hit are over-represented: about 21% of the library has one in this group of screens.
Pf growth 48h = inhibits P. falciparum growth in the first generation, 48 h | P. falciparum luciferase growth in erythrocytes, 48 h | Potency, µM (titrated, usually from 28.7 µM), inactives show at the highest dose activity change, negative = inhibition, most hits filed as inhibitors | hit rate 5.9% among 310,000; note: potency is the fitted concentration of half-maximal effect; % is set by controls: 0 for no effect and ±100 for the full control effect
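First compound was added to culture medium, then infected red cells at 0.1% parasitemia and 2% hematocrit (final). After incubation at 37 C under 5% CO2, luciferase detection reagent was dispensed and light output recorded.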
CHX counter = counter-screen for Shiga toxin inhibitors: cycloheximide protein synthesis inhibition | max response, % | AID 2314 | hit rate 12% among 300,000 | cell reporter, cycloheximide protein synthesis inhibition counterscreen; in the data active = max response mostly above about 13%, no sharp cut-off; inactive = mostly below about 14%; note: read at 38.3 µM for the half of the compounds with a filed dose; 0% is about no effect
Pf growth 96h = P. falciparum growth inhibition at 96 hour, primary screen for plastid delayed-death inhibitors. Potency, µM (highest dose often 28.7 µM), inactives show top-dose activity change, negative = inhibition, usual class: inhibitors. hit rate 6.9% among 320,000. P. falciparum luciferase reporter growth, 96 h. AID 504834; note: potency is the fitted concentration of half-maximal effect; % is set by controls: 0 for no effect and ±100 for the full control effect
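Two-generation exposure (96 h) targets delayed-death phenotype. Reporter parasites carrying integrated firefly luciferase, in red cells at 2% hematocrit and 0.05% parasitemia final, kept at 37 C, 5% CO2; luminescence loss indicates inhibition.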
Shiga toxin inh = blocks Shiga toxin action in Vero cells. Vero cells, Shiga toxin protein synthesis inhibition reporter. inhibition, % at 38.7 µM. hit rate 9.2% among 290,000; in the data active = inhibition mostly above about 28%, no sharp cut-off; inactive = mostly below about 43%; note: 0% is about no effect
* hit, by the source's call. Unless noted, calls come from the whole dose curve; as a rule, active = well fitted inhibition curve with a large enough effect; inconclusive = small, poorly fitted or top-dose-only effect, or another doubt; inactive = no such curve, though single readings can be large or run the other way.

`O=C(CCCn1c(=O)c2ccccc2n(CC(=O)NCc2ccco2)c1=O)NCc1ccco1` gave Pf growth 48h -5%, CHX counter 1, Pf growth 96h 38% and Shiga toxin inh -4.
CC1=NN(/C(=N\c2nnc(C)s2)Nc2ccc(C)cc2)[C@H](c2ccc(C)cc2)S1 was read as Pf growth 48h 10µM*, CHX counter 6, Pf growth 96h inconclusive and Shiga toxin inh 32.
Screening Cc1cc(C)c2c(c1)C1C=CCC1C(C(=O)O)N2 (stereo not drawn) returned CHX counter 10 and Shiga toxin inh -4.
CCN(CC(=O)Nc1c(F)cccc1F)C(=O)c1csc2c1CCCC2 was read as Pf growth 48h 2% and Pf growth 96h 2%.
For COc1ccc(Cn2c(SCC(=O)NCc3ccco3)nc3ccsc3c2=O)cc1 the results were Pf growth 48h 13µM*, CHX counter 17*, Pf growth 96h 0% and Shiga toxin inh -40.
CC1(C)CC(=O)c2c(O)cc(OCC(=O)Nc3ccc(S(N)(=O)=O)cc3)cc2O1 was read as Pf growth 48h -12%, CHX counter -2, Pf growth 96h inconclusive and Shiga toxin inh -7.
CCC(=O)Nc1nc(C)c(-c2csc(Nc3ccccn3)n2)s1 was read as Pf growth 48h 13%, CHX counter 33*, Pf growth 96h 6% and Shiga toxin inh 103*.
Fc1ccc(COc2ccc(-c3nnco3)cc2)c(Cl)c1 was read as Pf growth 48h 70%, CHX counter 30*, Pf growth 96h 38% and Shiga toxin inh 84*.
Screening COc1ccc(CCNC(=O)CCS(=O)(=O)c2ccc3c(c2)NC(=O)CO3)cc1OC returned Pf growth 48h inconclusive, CHX counter -3, Pf growth 96h -41% and Shiga toxin inh -3.
Screening CCCn1c(SCC(=O)Nc2cc(S(=O)(=O)N(C)C)ccc2OC)n[nH]c1=O returned Pf growth 48h -5%, CHX counter -2, Pf growth 96h 6% and Shiga toxin inh -5.
Screening Cc1ccc(C)c(S(=O)(=O)N2CCN(C(=O)[C@@H]3CCCN3C(=O)c3cccs3)CC2)c1 returned Pf growth 48h inconclusive and Pf growth 96h -1%.
Screening C=CCn1c(=O)c2ccccc2n2c(SCC(=O)NC)nnc12 returned Pf growth 48h 12%, CHX counter 11, Pf growth 96h 14% and Shiga toxin inh -5.
CCOc1ccc(-c2[nH]ncc2-c2ccccc2)c(O)c1 was read as Pf growth 48h inconclusive, CHX counter -4, Pf growth 96h 7.4µM* and Shiga toxin inh 2.
Screening CC(C)(C)OC(=O)N[C@@H](Cc1ccccc1)c1nnc(S(=O)(=O)Cc2ccccc2)o1 returned Pf growth 48h 41%, CHX counter 42 and Shiga toxin inh 17.
Screening COc1ccc(N2CCN(c3nc(Nc4ccc(F)cc4)nc(OC)n3)CC2)cc1 returned Pf growth 48h 53%, CHX counter -3, Pf growth 96h 24% and Shiga toxin inh 22.
CCOC(=O)C(C)Sc1nc2c(cnn2-c2ccc(F)cc2)c(=O)[nH]1 (stereo not drawn) was read as Pf growth 48h -6%, CHX counter -6, Pf growth 96h -25% and Shiga toxin inh -3.
Screening CC(C)CCNc1nc2c(c(=O)n(Cc3cccc(F)c3)c(=O)n2C)n1C returned Pf growth 48h inconclusive, CHX counter 3, Pf growth 96h 12µM* and Shiga toxin inh -9.
For C/C(=N\NC(=O)c1ccncc1)c1ccc(N(C)C)cc1 the results were Pf growth 48h 57%, CHX counter 14, Pf growth 96h 81% and Shiga toxin inh 7.
For CNC(=O)c1c(NC(=O)c2cc(-c3cc(C)c(C)cc3O)n[nH]2)sc2c1CCCC2 the results were Pf growth 48h 0%, CHX counter -4, Pf growth 96h inconclusive and Shiga toxin inh -2.
CC(=O)c1sc(NC(=O)c2oc3ccc(F)cc3c2C)nc1C was read as Pf growth 48h 398% and Pf growth 96h 411%.
`O=C(NCC(c1cccs1)N1CCOCC1)c1ccccc1NS(=O)(=O)c1ccc(Cl)c([N+](=O)[O-])c1` (stereo not drawn) gave Pf growth 48h inconclusive, CHX counter 1, Pf growth 96h 8.3µM* and Shiga toxin inh -4.
O=C(c1cc(-c2ccc(Br)cc2)on1)N1CCc2ccccc2C1 was read as Pf growth 48h 11%, CHX counter 1, Pf growth 96h 59% and Shiga toxin inh 0.
COC(=O)CN(c1ccccc1)S(=O)(=O)c1cc(Br)ccc1OC was read as Pf growth 48h 8%, CHX counter 3, Pf growth 96h inconclusive and Shiga toxin inh 3.
`Cc1ccc(Cn2ncc3c(N4CCN(C)CC4)ncnc32)cc1` gave Pf growth 48h -12%, CHX counter -5, Pf growth 96h 7.4µM* and Shiga toxin inh 14.
